Reference: PubChem BioAssay (NCI)
This is part of a sample that, as a whole, favours compounds with a hit. Of some 83,000 tested, about 20% had one in any assay.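 Single-concentration screen, 48 h exposure, 96-well plates. Endpoint: percent growth. Below 10 = active.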 Values without a mark were called inactive. Calls of active or inactive are those of the source.

How the values were obtained:
Experiment in all cases: NCI-60 one-dose screen, 48 h (100 = growth as untreated, 0 = no growth, -100 = all killed)
Details in all cases: 10 µM
NCI-H23 lung = test system: NCI-H23 lung
NCI-H226 lung = test system: NCI-H226 lung
HOP-62 NSCLC = test system: HOP-62 NSCLC
NCI-H460 lung = test system: NCI-H460 lung
HOP-92 NSCLC = test system: HOP-92 NSCLC
NCI-H522 lung = test system: NCI-H522 lung
A549/ATCC NSCLC = test system: A549/ATCC NSCLC
786-0 renal = test system: 786-0 renal
COLO 205 colon = test system: COLO 205 colon
DU-145 prostate = test system: DU-145 prostate
K-562 leukemia = test system: K-562 leukemia
MALME-3M melanoma = test system: MALME-3M melanoma
MDA-MB-231 breast = test system: MDA-MB-231 breast
RXF 393 renal = test system: RXF 393 renal
SF-268 CNS = test system: SF-268 CNS
SF-539 CNS = test system: SF-539 CNS
UACC-257 melanoma = test system: UACC-257 melanoma
M14 melanoma = test system: M14 melanoma
SF-295 CNS = test system: SF-295 CNS

| SMILES | growth (NCI-H23 lung) | growth (NCI-H226 lung) [%] | growth (HOP-62 NSCLC) | growth (NCI-H460 lung) | growth (HOP-92 NSCLC) | growth (NCI-H522 lung) | growth (A549/ATCC NSCLC) | growth (786-0 renal) | growth (COLO 205 colon) | growth (DU-145 prostate) | growth (K-562 leukemia) | growth (MALME-3M melanoma) | growth (MDA-MB-231 breast) | growth (RXF 393 renal) | growth (SF-268 CNS) | growth (SF-539 CNS) | growth (UACC-257 melanoma) | growth (M14 melanoma) | growth (SF-295 CNS) |
| --- | --- | --- | --- | --- | --- | --- | --- | --- | --- | --- | --- | --- | --- | --- | --- | --- | --- | --- | --- |
| COc1ccc2nc3cc(Cl)ccc3c(N)c2c1 | -93.9% (active) | 36.7 | -94.3% (active) | -75.2% (active) | 91.3% | -75.8% (active) | -73% (active) | -98.9% (active) | -87.6% (active) | -96.8% (active) | -60.6% (active) | -71.8% (active) | -94.1% (active) | -98.1% (active) | -85.7% (active) | -90.3% (active) | -81.2% (active) | -95.6% (active) |  |
| Cc1ccc(NCCNCC(C)(C)O)c2c(=O)c3ccc(Cl)cc3sc12 | 52% | 76.6 | 80.1% | -73.7% (active) | 21% | 49.4% | -42.9% (active) | 54% | -79.2% (active) | 5.67% (active) | -63.1% (active) | -71.8% (active) | -36.9% (active) | 24.2% | 39.4% | 69.8% | 78.5% | -78.7% (active) | 74.1% |
| Cc1cccc(N=Cc2ccccc2O)c1C | 94.8% | 104 | 103% | 114% | 97.3% | 114% | 88.2% | 94.5% |  | 126% | 98.3% | 91.7% | 102% | 110% | 116% | 102% | 94.6% | 105% | 106% |
| O=C(COc1cccc(/C=C2\CSc3ccccc3C2=O)c1)c1ccc(Cl)cc1 | -7.19% (active) | 80.1 | 79.5% | 68.5% | 56.5% | -76.8% (active) | 40.6% | 80.3% | 96.2% | 94.9% | -76.8% (active) | -61.9% (active) | 68.8% |  | 29.9% | 50.6% | -47% (active) | -34.7% (active) | -28.1% (active) |
| CCn1c(SC/C(=N/O)c2ccccc2)nnc1-c1ccccc1 | 103% | 108 | 111% | 102% | 62.5% | 112% | 101% | 105% |  | 107% | 86% | 98.6% | 94.6% | 117% | 108% | 93.7% | 104% | 109% | 109% |
| C[n+]1c2ccccc2nc2ccccc21 | -9.78% (active) | 42.2 | -18.8% (active) | 17.3% | -10.7% (active) | -39.4% (active) | 24.1% | 10.9% | -25.3% (active) | -59.4% (active) | 25.5% |  | -2.35% (active) | 24.3% | 20.7% | 29.1% |  | -55.7% (active) | 23.4% |
| COc1cc(-c2nn(-c3cccc(NC(=O)CCN4CCN(Cc5ccccc5)CC4)c3)cc2-c2ccncc2)ccc1Cl | 20.8% | 54 | 24% | 1.48% (active) | -0.56% (active) | -31.4% (active) | 11.6% | -59.9% (active) |  | 7.55% (active) | -43.1% (active) | -60.7% (active) | -14.7% (active) | -50.6% (active) | 19.1% | -74.3% (active) | -58.2% (active) | -61.3% (active) | -46.5% (active) |
| Nc1nc(Cn2c(-c3nonc3N)nc3ccccc32)nc(N2CCCCC2)n1 | 90.5% | 94.4 | 91.7% | 99.4% | 82.3% | 71.7% | 93.1% | 92% | 94.4% | 99% | 49.3% |  | 84.8% | 87.7% | 95.6% | 101% | 93.1% | 98.4% | 96.7% |
| O=C1c2ccccc2C(=O)N1CCCCNc1ccccc1 | 104% | 91.7 | 122% | 89.3% | 106% | 101% | 78.2% | 63.7% | 114% | 102% | 149% |  | 79.6% | 104% | 54.1% | 74.6% | 106% | 98.9% | 98% |
| COc1ccc(/C=c2\sc3n(c2=O)C(c2cc(OC)c(OC)c(OC)c2)C=C(c2ccc(OC)c(OC)c2)N=3)cc1OC (stereo not drawn) | 103% | 108 | 103% | 107% | 63.3% | 58.1% | 100% | 78.1% | 97.3% | 112% | 89.9% |  | 85.5% | 105% | 91.1% |  | 88.9% | 100% | 115% |
| Cc1ccc(C(C)C)c(O)c1NC(=O)OC(C)C | 96.2% | 99.4 | 91.6% | 102% | 75.7% | 84.8% | 104% | 92.3% | 99.6% | 107% | 114% |  | 106% | 108% | 93.8% |  | 91.7% | 96.6% | 101% |
| COc1cc(C2CC(c3ccc4c(c3)OCO4)=NN2c2ccccc2)cc(OC)c1OC (stereo not drawn) | 93.9% | 102 | 104% | 103% | 84.1% | 73.4% | 98.5% | 95.9% | 86.8% | 107% | 48.8% |  | 82.2% | 106% | 83.6% |  | 90.3% | 91.6% | 91.2% |
| Oc1cccc(-c2nc3sccn3c2-c2ccncn2)c1 | 92.1% | 94.4 | 103% | 97.8% | 82.6% | 98.9% | 100% | 95.7% |  | 106% | 90% | -8.47% (active) | 81.4% | 67.3% | 106% | 98.8% | 31% | 19.4% | 101% |
| Cc1nn(-c2ccccc2)c2nc(Cl)c(C=O)c(-c3ccccc3)c12 | 80.6% | 93.3 | 115% | 94% | 65.7% | 106% | 78.3% | 94.5% | 121% | 101% | 77.3% |  | 96.5% | 105% | 90.2% |  | 98.3% | 111% |  |
| Cc1cc(=O)n2nnc3cc(Cl)c(Cl)cc3n12 | 95.6% | 112 | 111% | 113% | 101% | 53.9% | 104% | 108% | -63.7% (active) | 105% |  |  | 107% | 91.9% | 101% | 108% | 102% | 96.9% | 111% |
| CC(C)(C)c1nn(-c2ccccc2)c2c1CC1(CN2Cc2ccc(Cl)cc2)C(=O)c2ccccc2C1=O | 80.8% | 81.9 | 102% | 90.7% | 54.8% | 80.3% | 70.7% | 86.7% | 117% | 95.8% | 81.3% |  | 83.2% | 95.3% | 89% |  | 76.1% | 87.1% |  |
| OCCn1cccn1 | 93.1% | 99.9 | 104% | 102% | 101% | 101% | 111% | 109% | 125% | 104% | 101% |  | 103% | 93.8% | 100% | 98.3% | 136% | 112% | 108% |
